# Test results: PubChem BioAssay
# Values joined by “and” are separate entries in the source; they are usually repeats but may differ in a detail not shown here. Equal entries are not always repeated. Results filed as inconclusive are left out. Active and inactive are the calls of the source. Unless noted, the limit is not given here; nearly all actives have AC50 up to about 26 µM.
# Key:
# [1] = growth inhibition of DIPG glioma cells, dose response, cell-based, SU-DIPG-XVII, MIPE5.0, CellTiter-Glo, qHTS (AID 1347060); conditions: SU-DIPG-XVII viability, CellTiter-Glo ATP luminescence;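 also: cells exposed to compound for 48 hours before viability readout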
# [2] = growth inhibition of DIPG glioma cells, dose response, cell-based, JHH-DIPG-1, MIPE4.0, CellTiter-Glo, qHTS (AID 1347062; cut-off not given, nearly all actives have AC50 up to about 27 µM;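 as to AC50: cells exposed to compound for two days before readout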); conditions: JHH-DIPG-1 viability, CellTiter-Glo ATP luminescence
# [3] = growth inhibition of DIPG glioma cells, dose response, cell-based, SU-DIPG-IV, MIPE4.0, CellTiter-Glo, qHTS (AID 1347063; cut-off not given, nearly all actives have AC50 up to about 30 µM;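 also: compound exposure lasted 48 hours before the viability readout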); conditions: SU-DIPG-IV viability, CellTiter-Glo ATP luminescence
# [4] = growth inhibition of DIPG glioma cells, dose response, cell-based, SU-DIPG-XIII, MIPE5.0, CellTiter-Glo, qHTS (AID 1347064; cut-off not given, nearly all actives have AC50 up to about 23 µM;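 also: cells exposed to compound for 48 hours before the viability read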); conditions: SU-DIPG-XIII viability, CellTiter-Glo ATP luminescence
# [5] = viability loss in pontine glioma line – cell-based, SU-DIPG-XXV, MIPE5.0, CellTiter-Glo, qHTS, dose response (AID 1347065); conditions: CellTiter-Glo ATP luminescence;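 also: cells exposed to compound for 48 hours before ATP readout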
# [6] = JHH-DIPG-1 glioma cell viability, MIPE5.0 library, CellTiter-Glo luminescence, qHTS (AID 1347067); conditions: JHH-DIPG-1 glioma viability, CellTiter-Glo ATP luminescence;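 also: cells exposed to compound for 48 hours before readout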
# [7] = SU-DIPG-VI glioma cell viability, MIPE4.0 library, CellTiter-Glo luminescence, qHTS (AID 1347066; cut-off not given, nearly all actives have AC50 up to about 30 µM;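 also: cells exposed to compound for 48 hours before readout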); conditions: CellTiter-Glo ATP luminescence
# [8] = SU-DIPG-XXV glioma cell viability, MIPE5.0 library, qHTS (AID 1347068; cut-off not given, nearly all actives have IC50 up to about 30 µM;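 as to IC50: cells exposed to compound for 48 hours before viability readout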)
# [9] = sensitizers of A549 cells to miR-34 induction, primary screen, imaging, A549 dox-inducible miR-34, nuclei and caspase counts (AID 1347080;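 active = compounds whose cell count with miR-34 switched on is under 0.7 times the count with it off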); conditions: A549 miR-34 inducible, Hoechst nuclei count, 48 h
# [10] = modifiers of HSF1 nuclear foci, imaging, Selleck Cancer Library (AID 1347162; in the data active = plate-normalised HSF1 focus index below about 0.46); conditions: human cells, at 10 µM; SSMD: measured here: HSF1 foci SSMD mean; cell count: measured here: cell number; plate-normalised HSF1 focus index: stronger effect = lower value
# [11] = survival rescue of mitochondrial mutant cells in low glucose, primary screen, MELAS cybrids, Rieske KO mouse fibroblasts, CellTiter-Glo (AID 1508586;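 active = mean z-score across replicates of 1.96 or higher in either the MELAS or the Rieske mutant cell line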;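 also: z relative to plate mean and SD of compound and empty wells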)
# [12] = stronger effect = lower value, cell number ratio, induced over uninduced
# [13] = measured here: relative caspase fold change +Dox/-Dox
# [14] = measured here: total cells with miR-34 induction, stronger effect = lower value
# [15] = measured here: total cells without miR-34 induction
SMILES,AC50 [1],AC50 [2],AC50 [3],AC50 [4],AC50 [5],AC50 [6],outcome [2],outcome [3],AC50 [7],outcome [8],"fold change [9, 12]","fold change [9, 13]","cell count [9, 14]","cell count [9, 15]",IC50 [8],SSMD [10],cell count [10],plate-normalised HSF1 focus index [10],"z-score ([11]; MELAS cybrid survival, CellTiter-Glo 48 h, stronger effect = higher value)","z-score ([11]; Rieske KO mouse fibroblast survival, CellTiter-Glo 72 h)"
OCCNC1CCCc2c1[nH]c1ccc(-c3ccccc3)cc21 (stereo not given),18.6 µM (active),26.4 µM (active),20.9 µM (active),13.2 µM (active),10.5 µM (active),10.5 µM (active),,,,,,,,,,,,,,
CCCCC(C)(C)[C@H](O)/C=C/[C@H]1[C@H](O)CC(=O)[C@@H]1C/C=C\CCCC(=O)O,13.2 µM (active),,,14.8 µM (active),14.8 µM (active),14.8 µM (active),inactive,inactive,18.7 µM (active),inactive,1.01 (inactive) and 0.939 (inactive),1.62 and 1.28,6230 and 5490,6170 and 5850,,,,,,
COc1ccc(/C=C\c2cc(OC)c(OC)c(OC)c2)cc1O,0.00662 µM (active),0.00833 µM (active),,0.0186 µM (active),0.0105 µM (active),0.0105 µM (active),,inactive,,,1.24 (inactive),0.571,1250,1010,0.0148 µM (active),0.749,6590,1.05 (inactive),,
COc1ccc(-c2oc3c(CC=C(C)C)c(O)cc(O)c3c(=O)c2O)cc1,20.9 µM (active),,,16.6 µM (active),18.6 µM (active),,inactive,inactive,,inactive,,,,,,,,,,
OCc1ccc(-c2ccc(-c3ccc(CO)s3)o2)s1,14.8 µM (active),20.9 µM (active),18.7 µM (active),16.6 µM (active),23.5 µM (active),16.6 µM (active),,,,,0.99 (inactive) and 0.88 (inactive),0.768 and 1.19,3070 and 2470,3100 and 2800,,,,,-0.467 (inactive),0.342
